Only some compounds are listed: those with a hit (about 3.5% of all), similar ones and a draw of the others.
FBW7 act – activators of human E3 ligase FBW7. normalized activity (activation), % at 26.1 µM. AlphaScreen FBW7–phospho-cyclin E peptide binding, activator screen. AID 1259310. hit rate 0.13% among 650,000; in the data active means normalized activity above about 1.9%;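 further: purified mutant Fbw7 with reduced substrate affinity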
TEAD-YAP block – TEAD-YAP interaction inhibition; hit rate 1.4% among 640,000; HEK-TIYL cells, TEAD-Gal4/YAP UAS-luciferase luminescence; inhibition, % at 9.12 µM; in the data active means inhibition above about 32%;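 further: 0% = median of test compound wells and 100% = reference inhibitor wells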
GPR151 ag – human GPR151 activation; Q8TDV0; PathHunter beta-arrestin GPR151 cells, luminescence; activation, % at 11.2 µM; hit rate 1% among 650,000; AID 1508602; in the data active means activation above about 4.9%;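 further: 0% = median of compound wells and 100% = cells with positive control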
MITF inh – blocks human microphthalmia-associated transcription factor; O75030; AlphaScreen MITF homodimerization, bead proximity signal; inhibition, % at 2.6 µM; hit rate 0.91% among 650,000; in the data active means inhibition above about 50%;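 further: 0% = vehicle wells with protein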
Target sequence (O75030 whole entry, looked up): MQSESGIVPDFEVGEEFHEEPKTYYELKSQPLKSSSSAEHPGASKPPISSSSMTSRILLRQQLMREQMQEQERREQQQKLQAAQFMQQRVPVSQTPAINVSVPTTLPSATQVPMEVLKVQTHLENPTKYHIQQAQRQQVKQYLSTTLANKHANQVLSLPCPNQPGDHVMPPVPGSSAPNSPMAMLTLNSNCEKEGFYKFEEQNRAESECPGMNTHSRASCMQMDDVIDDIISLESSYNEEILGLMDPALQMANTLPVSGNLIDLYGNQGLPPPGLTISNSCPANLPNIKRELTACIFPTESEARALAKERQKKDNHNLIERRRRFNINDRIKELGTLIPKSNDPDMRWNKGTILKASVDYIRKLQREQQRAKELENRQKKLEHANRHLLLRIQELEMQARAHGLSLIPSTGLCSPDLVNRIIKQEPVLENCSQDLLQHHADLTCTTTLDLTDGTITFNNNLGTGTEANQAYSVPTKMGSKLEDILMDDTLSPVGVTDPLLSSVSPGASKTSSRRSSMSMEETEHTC
MITF inh conf – confirmation of human MITF inhibitors; AlphaScreen MITF homodimerization, biotin/His-MITF beads; inhibition, % at 2.6 µM; hit rate 16% among 4,700; AID 1259372; shares compounds with MITF inh;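 active means inhibition above a cutoff derived from the DMSO control wells, cut at about 28% in these data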;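 further: 0% = MITF dimer wells with DMSO only; inhibitors lower the bead chemiluminescence by keeping MITF from dimerizing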
AS interf DR – AlphaScreen optical interference, dose response counter-screen | AID 1259373 | IC50, µM | shares compounds with MITF inh | hit rate 6% among 480 | AlphaScreen optical interference counterscreen, cell-free; call rule not given here
AS interf ctr – optically interferes with AlphaScreen signal; shares compounds with MITF inh; hit rate 7.6% among 4,700; inhibition, % at 2.6 µM; LysRS AlphaScreen counterscreen, signal interference, triplicate;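 active means inhibition above a cutoff derived from the DMSO control wells, cut at about 30% in these data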
Active calls of the source: *; nt = no result given.

SMILES	FBW7 act	TEAD-YAP block	GPR151 ag	MITF inh	MITF inh conf	AS interf ctr	others
COc1cccc(N2C(=O)NC(=O)/C(=C/c3c(OC)ccc4ccccc34)C2=O)c1	0	3	-1	-11	nt	nt
Cc1cc(=O)nc2c3ccccc3n(CC(=O)N3CCOCC3)n12	0	-3	-1	-5	nt	nt
CCOC(=O)CNS(=O)(=O)c1ccc2[nH]cc(C(=O)O)c(=O)c2c1	0	2	1	52*	13	1
O=C(CN1CCCCC1)NC(c1ccccc1)c1ccccc1	0	-6	-1	53*	13	7
O=c1[nH]cc(S(=O)(=O)O)c2ccccc12	1	1	1	65*	-4	1
CCC(Sc1nc2cc3c(cc2c(=O)n1CCCCCC(=O)NCc1ccc2c(c1)OCO2)OCO3)C(=O)NCc1ccco1 (stereo not drawn)	0	0	0	0	nt	nt
Cc1ccc(/C(C#N)=C\c2ccco2)cc1	0	-40	-1	56*	42*	1	AS interf DR=>6.5
COc1cccc(CN2CCN(Cc3cccnc3)CC2)c1	0	-4	-1	79*	-11	0
Cc1ccc(C(=O)Nc2nc3c(s2)CCC3C(=O)NCCc2ccc(Cl)cc2)cc1 (stereo not drawn)	0	-2	-1	-12	nt	nt
Cc1nc(S(=O)(=O)c2ccccc2)c(SCc2ccc([N+](=O)[O-])cc2)o1	0	9	-1	62*	-1	33*
O=C(O)/C=C/C(=O)Nc1ccc(SC(F)F)cc1	0	1	-1	56*	0	-10
Cc1ccc(OCCn2ccnc2)c(C)c1	0	6	-1	0	nt	nt
CC(=O)Nc1ccc(Nc2nc(NCc3cccnc3)nc3c2ncn3Cc2ccc(C(F)(F)F)cc2)cc1	0	-16	1	-9	nt	nt
COc1ccc(OC)c(-n2cnc3cc(C(=O)NCc4ccco4)ccc32)c1	0	-12	0	75*	20	6
O=S(=O)(O)c1nc2ccccc2n1CCOc1ccc(F)cc1	0	-7	0	12	nt	nt
CCOC(=O)c1sc(NC(=O)c2nn3c(c2Cl)NC(c2cccs2)CC3C(F)(F)F)c(C(=O)OCC)c1C (stereo not drawn)	0	-9	2	68*	-9	-8
Cc1ccccc1OCC(=O)Nc1ccc([N+](=O)[O-])cc1Cl	0	5	1	54*	-12	-4
CN1CCN(CCCCOc2cccc(C=O)c2)CC1	0	-2	1	61*	6	17
CCOC(=O)C1CCN(C(=O)C2CCN(Cc3ccc(OCC)cc3)CC2)CC1	0	14	0	53*	11	11
COC(=O)c1c(OCc2cccnc2)cc(=O)n2c1CCN(C(=O)C1CCCCC1)CC2	0	-1	-1	69*	-6	2
COc1ccc(-c2csc3[nH]c(=S)n(Cc4ccccc4)c(=O)c23)cc1OC	0	-13	0	-18	nt	nt
Cc1cc(C)n2c(SCC(=O)NC(C)c3ccc(F)cc3)nnc2n1 (stereo not drawn)	0	0	0	5	nt	nt
CSc1ccc(-c2ccc3c(c2)CC(CNC(=O)c2ccncc2)O3)cc1 (stereo not drawn)	0	11	1	-4	nt	nt
CC(C)OCCCNc1nc2ccccc2c2nc(-c3ccncc3)nn12	0	0	0	0	nt	nt
O=C(COC(=O)c1ccco1)c1ccc2ccccc2c1	0	-1	3	92*	9	8
SMILES	FBW7 act	TEAD-YAP block	GPR151 ag	MITF inh	MITF inh conf	AS interf ctr	others
O=c1[nH]c2ccccc2c(=O)n1CCCN1CCOCC1	0	-1	-1	11	nt	nt
Cc1ccc(NC(=O)CN(Cc2ccccc2)S(=O)(=O)c2ccc(Br)cc2)cc1C	0	-8	0	59*	-2	5
CN(c1ccccc1)S(=O)(=O)c1ccc(/C(O)=C(\C#N)c2nc3ccccc3n2C)cc1	0	1	0	62*	-5	5
Cc1ccccc1NC1SC(=O)N(Cc2cccc(C(=O)O)c2)C1=O (stereo not drawn)	0	-10	-1	3	nt	nt
CC(=O)N(C)c1ccc(OCC(O)CN2CCN(Cc3ccccc3)CC2)cc1 (stereo not drawn)	0	-7	1	82*	8	18
COc1cc(CNc2ccccc2)cc(OC)c1OC	0	-10	1	1	nt	nt
Cc1ccc2c(c1)CN(CCC(=O)NC1CCOC1)CC(C)O2 (stereo not drawn)	0	5	-1	12	nt	nt
COc1ccc(S(=O)(=O)N(CC(=O)N(C)C)c2ccc(C)cc2)cc1	0	3	0	1	nt	nt
O=[N+]([O-])c1ccc(S(=O)(=O)Nc2ccc(-c3nc4ccccc4[nH]3)cc2)cc1	0	-18	0	-4	nt	nt
CCC(C(=O)N1CCCC1)c1ccccc1 (stereo not drawn)	0	2	0	-12	nt	nt
COc1ccc(-c2cc3cc(OC)c(OC)cc3c(-c3cc(C(C)(C)C)c(O)c(C(C)(C)C)c3)n2)cc1OC	0	-10	1	6	nt	nt
CCNC(=O)/C(C#N)=C/c1ccc(Cl)c(Cl)c1	0	0	1	53*	-1	6
COc1ccc(CCn2c(=S)[nH]c3cc(C(=O)N4CCOCC4)ccc3c2=O)cc1OC	0	9	4	-20	nt	nt
O=C(Cc1c(F)cccc1F)NCC1CCC2(CCN(Cc3cccnc3)CC2)O1 (stereo not drawn)	0	9	1	13	nt	nt
COC(=O)C1=CN(c2ccc(C)c(Cl)c2)C=C(C(=O)OC)C1c1cccs1	0	8	0	57*	-11	-11
COc1ccc(C2C(C#N)=C(N)OC3=C2C(=O)CC(C)(C)C3)c2ccccc12 (stereo not drawn)	0	5	0	70*	8	12
COc1cccc2cc(-c3nnc(-c4ccc([N+](=O)[O-])cc4)o3)c(=O)oc12	1	-5	0	-4	nt	nt
CCN(CC)CCN(C)Cc1c(F)cccc1Cl	0	5	1	56*	-5	0
Cc1ccc2cc(CN(C(=O)Nc3ccccc3)C3CCCC3)c3nnnn3c2c1	0	11	0	65*	3	11
O=c1[nH]c(N2CCOCC2)nc2c1CCN(Cc1ccccc1F)C2	0	-3	-1	-2	nt	nt
COc1cc(/C=N\NC(=O)CN2CCN(C)CC2)cc2c1OCO2	0	-6	0	51*	26	0
CC(=O)Oc1cccc(C(=O)Nc2ccccc2[N+](=O)[O-])c1	0	14	-2	-2	nt	nt
CC1CN(CC(=O)Nc2ccc(F)cc2)CC(C)O1 (stereo not drawn)	0	4	3	55*	13	13
CCN1CCN(CCOCCOc2cccc(Oc3ccccc3)c2)CC1	0	-1	0	79*	6	13
O=C(O)c1cc(N/N=C/c2ccc(N3CCOCC3)s2)ccc1Cl	0	-16	-1	76*	60*	21	AS interf DR=>7.1
CC(=O)c1ccc(N2CCN(C(=O)c3ccccc3Br)C(C)C2)c(F)c1 (stereo not drawn)	0	8	1	20	nt	nt
Clc1nc(N2CCCCC2)nc(N2CCCCC2)n1	0	-6	-1	14	nt	nt
O=S(=O)(c1ccc2c(c1)CCCC2)N1CCN(c2cc(N3CCCC3)ncn2)CC1	1	0	0	16	nt	nt
